Source: PubChem (National Center for Advancing Translational Sciences (NCATS))
HP1b binding inh = HTS for Inhibitors of HP1-beta Chromodomain Interactions with Methylated Histone Tails; Chromobox protein homolog 1 (Homo sapiens), P83916; AlphaScreen HP1-beta / biotin-H3K9me3 peptide binding; Potency, µM (doses to about 114 µM), for inactives: at the highest dose activity change, negative = inhibition, usual class: inhibitors; actives 0.56% (n = 390,000); AID 540317, 2011; also: nearly all actives have a fitted effect of over 70% in size
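Compound inhibition of the preformed complex between 50 nM HP1-beta and 50 nM biotinylated H3K9me3 peptide was read by AlphaScreen. Buffer was PBS pH 7.4 with 0.01% Tween-20. Incubations ran 30 min at room temperature, with 10 ug/mL donor/acceptor beads.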
JMJD2A Tudor inh = qHTS Assay for Inhibitors of JMJD2A-Tudor Domain; Lysine-specific demethylase 4A (Homo sapiens), O75164; AlphaScreen JMJD2A-Tudor / H3K4me3 peptide binding; Potency, µM (highest dose often 114 µM), for inactives: top-dose activity change, negative = inhibition, hits mostly inhibitors; actives 4.4% (n = 390,000); also: % is scaled to controls: 0 for no effect and ±100 for the full control effect; nearly all actives have a fitted effect of over 50% in size
L3MBTL1 inh = qHTS Assay for the Inhibitors of L3MBTL1 | Lethal(3)malignant brain tumor-like protein 1 (Homo sapiens), Q9Y468 | AlphaScreen L3MBTL1–H3K9me1 peptide binding | Potency, µM (highest dose often 57.1 µM), for the others: at the top dose activity, negative = inhibition, hits mostly inhibitors | actives 0.66% (n = 230,000) | AID 485360, 2010; also: % is scaled to controls: 0 for no effect and ±100 for the full control effect; nearly all actives have a fitted effect of over 60% in size
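AlphaScreen proximity signal between nickel-chelate acceptor and streptavidin donor beads (final 10 ug/mL) reports binding of 50 nM L3MBTL1 to 75 nM biotin-H3 K9me1 peptide; complex incubated with compounds 30 min at room temperature; cefsulodin titration as control.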
Sfp PPTase inh = qHTS Assay for Inhibitors of Bacillus subtilis Sfp phosphopantetheinyl transferase (PPTase). 4'-phosphopantetheinyl transferase ffp (Bacillus subtilis), Q9F4F7. Biochemical Sfp PPTase activity, qHTS. Potency, µM, without a hit: largest response in the series, negative = inhibition, most hits filed as inhibitors. actives 3.5% (n = 310,000);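 also: the enzyme is Sfp with the accession as filed and its product quenches rhodamine fluorescence; 0% = enzyme reaction without inhibitor and -100% = no enzyme wells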
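Compounds were incubated with enzyme (final 15 nM) for 15 min at room temperature before substrate addition started the reaction. Fluorescence at 525 nm excitation, 598 nm emission was recorded immediately and after 30 minutes.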
BAZ2B block = qHTS Assay for Inhibitors of BAZ2B | Bromodomain adjacent to zinc finger domain protein 2B (Homo sapiens), Q9UIF8 | AlphaScreen BAZ2B-H3K14Ac peptide displacement | Potency, µM (series often up to 114 µM), for inactives: at the top dose activity change, negative = inhibition, most hits filed as inhibitors | actives 4.4% (n = 360,000) | AID 504333, 2011; also: % is scaled to controls: 0 for no effect and ±100 for the full control effect; nearly all actives have a fitted effect of over 60% in size
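Inhibition is scored as reduced AlphaScreen emission. The BAZ2B/b-H3(5-23)K14Ac complex (50 nM each) in PBS pH 7.4, 0.01% Tween-20 meets compound (up to 110 uM) for 30 min at RT before bead addition.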
G9a block = qHTS Assay for Inhibitors of Histone Lysine Methyltransferase G9a. Histone-lysine N-methyltransferase EHMT2 (Homo sapiens), Q96KQ7. Potency, µM (highest dose often 102 µM), for inactives: at the top dose activity, negative = inhibition, actives largely listed as inhibitors. actives 8.8% (n = 350,000). G9a H3K9 monomethylation, AlphaScreen, 2 h. AID 504332, 2011; also: % is scaled to controls: 0 for no effect and ±100 for the full control effect; nearly all actives have a fitted effect of over 75% in size
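G9a (20 nM) preincubated 15 min RT with compounds, then 500 nM biotinylated H3K9 peptide and 20 uM SAM added; 2 h RT reaction. Monomethyl-H3K9 product detected by AlphaScreen with anti-H3K9me1 antibody, streptavidin donor and anti-rabbit IgG acceptor beads.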
An asterisk follows results filed as active; ? = inconclusive; · = no result shown; ! = a repeat was not active; [ ] = dose if it differs, or a comment. Only some compounds are listed: those with a hit (about 12% of all), similar ones and a draw of the others. Calls follow the shape of the dose curve; as a rule, active = well fitted curve in the direction sought with a large enough effect; inconclusive = small, poorly fitted or top-dose-only effect, or another doubt; inactive = no such curve, though single readings can be large; an effect the other way counts as inactive or inconclusive. Potency is read from the fitted curve at half-maximal effect.

SMILES	HP1b binding inh	JMJD2A Tudor inh	L3MBTL1 inh	Sfp PPTase inh	BAZ2B block	G9a block
N=c1c2c(n(Cc3ccc(Br)cc3)c3c1CCC3)CCCC2	29%	-35%	9%	-2%	-2%	8%
COc1ccc(NC(=O)CCc2nc3cccnc3n2-c2ccccc2)cc1Cl	30%	-14%	·	·	-25%	-32%[59 µM]
Cc1ccccc1C(=O)Oc1ccc(Br)cc1C(=S)N1CCCC1	16%	-8%	-4%	-1%	-1%	45µM*
CCOC(=O)C1CCN(CC(=O)N2C(C)CCCC2C)CC1 (stereo not given)	45µM*	5µM*	-6%	?	50µM*	8.9µM*
C#CCCCO/N=C1/C[C@@H](O)[C@@H](O)[C@@H]2[C@@H]3C(=O)N(CC)C(=O)[C@H]3CC[C@@H]12	·	·	·	4%	·	·
Cc1cccc(CCn2c(=O)c3ccccc3n(Cc3ccccc3C)c2=O)c1	54%	18%	·	·	15%	1%[59 µM]
CCOC(=O)N1CCN(CCC(=O)Nc2ccc(OC)cc2)CC1	34%	-10%	·	1%	-6%	12%[59 µM]
C[n+]1c(/C=C/c2ccc3c(c2)OCO3)ccc2ccccc21	-13%	?	·	-22%	?	?
CCOc1ccc(CN2CCN(Cc3[nH]c4ccccc4c3C)CC2CCO)cc1 (stereo not given)	-9%	?	-2%	16%	?	6%[12.7 µM]
C=C1c2c(Cl)ccc(O)c2C(O)=C2C(=O)[C@]3(O)C(O)=C(C(N)=O)C(=O)C(N(C)C)C3C(O)C12 (stereo not given in full)	·	·	·	-49%	·	?
Oc1ccc2ccccc2c1CNc1ccc(Br)cn1	71%	0%	13%	0%	-2%	·
N#CC1=C(N)n2c(s/c(=C\c3cccs3)c2=O)=C(C#N)C1c1cccs1 (stereo not given)	20%	-19%	-7%	45µM*	-4%	35µM*
COc1ccc(-c2[nH]c(-c3ccc(O)cc3)nc2-c2ccccc2)cc1	-22%	63µM*	·	·	10µM*	?
O=C(NC(=S)Nc1ccc(Cl)cc1)c1ccccc1	68%	-16%	3%	-11%	?	-38%
CCN1C(C)=C(C)S/C1=C1\SC(=S)N(C2CCCCC2)C1=O	-1%	-29%	-2%	16%	-12%	-11%
CCCC1(C2CCCC2)NC(=O)NC1=O (stereo not given)	36%	0%	·	·	·	·
COc1ccc(S(=O)(=O)Nc2ccc(N3CCOCC3)cc2)cc1Br	-17%	?	·	4%	?	10µM*
S=C(NCc1ccco1)N1CCN(Cc2ccco2)CC1	?	4.5µM*	3%	-30%	?	7.1µM*
CCc1nn(CC(=O)Nc2ccc(C)cc2C)c(=O)c2cc3sccc3n12	26%	-14%	·	·	-2%	5%[59 µM]
Cc1ccc(S(=O)(=O)Nc2ccc(=O)n(Cc3ccc(Cl)c(Cl)c3)c2)cc1	?	?	-6%	?	60%	?
CC1=NN(C(C#N)c2ccc(F)cc2)C(C)(C)C1 (stereo not given)	57%	1%	10%	7%	7%	8%
COc1ccc(CNc2nc(-c3cccnc3)nn2S(C)(=O)=O)cc1	36%	-14%	?	18%	-7%	5%
C=C(C)C1CCC(C)C(OC(C)=O)C1 (stereo not given)	·	·	·	5%	·	·
O=Cc1cc(Cl)ccc1OCCN1CCC(Cc2ccccc2)CC1	?	20µM*	2%	-24%	?	25µM*
COc1ccc(C(=O)COC(=O)c2cccc(-n3cnnn3)c2)c(OC)c1	26%	-13%	?	·	-6%	?
SMILES	HP1b binding inh	JMJD2A Tudor inh	L3MBTL1 inh	Sfp PPTase inh	BAZ2B block	G9a block
CCCN(CCC)S(=O)(=O)c1ccc(C(=O)Nc2nnc(CSC)o2)cc1	-9%	50µM*	5%	20%	?	-31%
CC(NC(=O)c1ccco1)C1COc2ccccc2O1 (stereo not given)	-6%	56µM*	·	5%	50µM*	25µM*
CC(C)n1c(O)c(N=NC(=O)C2COc3ccccc3O2)c2ccccc21 (stereo not given)	-22%	?	-17%	1%	?	35µM*
CCCCNC(=O)CCC(=O)NNc1nc2ccccc2c2nc(-c3ccccc3)nn12	27%	-12%	8%	?	89µM*!	-2%[59 µM]
COCCN1C(=O)C(=O)/C(=C(/O)c2ccc3c(c2)OCCO3)C1c1ccc(C(=O)OC)cc1 (stereo not given)	-8%	45µM*	2%	10%	?	?
COc1ccc(CN2CCc3c([nH]c4ccccc34)C2)c(OC)c1C	?	1.3µM*	-5%	-24%	45µM*	32µM*
O=C1CC(c2ccccc2)Sc2nc3ccccc3n21 (stereo not given)	60%	18%	6%	9%	11%	?
Cc1ccc(S(=O)(=O)CCc2nnc(NC(=O)COc3cccc(C)c3)s2)cc1	30%	-18%	4%	8%	-1%	-7%
CCC(CC)NCC(O)COc1ccc(Br)cc1 (stereo not given)	?	1µM*	·	-15%	28µM*	-42%
Cc1c(C=O)c2ccccc2n1CCOc1ccccc1F	30%	5%	-1%	-1%	-3%	23%
Nn1c(SCC(=O)Nc2ccccc2Oc2ccccc2)nnc1C1CC1	19%	-12%	-10%	·	2%	50µM*
CC(=O)c1c2c3c(cccc3n(C)c1=O)C(=O)c1ccccc1-2	48%	-27%	?	-2%	?	18µM*
Cc1ccc2nc(-c3ccc(NC(=O)c4ccco4)cc3)[nH]c2c1	-20%	-34%	11%	-4%	-16%	28µM*
Cn1cccc1-c1cc(C(=O)N/N=C/c2ccc(Cl)cc2)[nH]n1	-28%	?	·	-11%	50µM*	-15%
COc1ccc(C(=O)N/N=C/c2cccc3cccnc23)cc1	27%	56µM*	?	14%	20µM*	48%[12.7 µM]
Cc1ccc(-n2nc(C)c3c2OC(N)=C(C#N)C3c2ccccc2F)cc1 (stereo not given)	-16%	?	-13%	-3%	?	-6%[0.0925 µM]
CCCCN(CCCNC(=O)c1cc(Nc2ccc(OC)cc2OC)nc2ccccc12)Cc1ccccc1	-20%	?	·	·	·	10µM*
COc1ccc(CCNc2nc(-c3cccnc3)cs2)cc1OC	-6%	-35%	-6%	-7%	?	·
